# Assay results from the OligoGym collection.
# Biological target: MED31
# Experiment: pooled miR-30 sensor sort-seq; sequence = guide strand
# Conditions: shRNA
# Note: reference of the scale not given here.
row,Sequence,sensor-assay potency score (higher = more potent)
1,TTGGAGCAGCTCTAACATGTGT,-0.598
2,TCGATTTCCAGCATCATCTGTC,0.22
3,TAAATTTCGCACACTGAGCATT,-1.04
4,TTGCTGTTGCTGCTCTGCCAAG,-1.72
5,TCTAACATGTGTAAACACTGAG,0.543
6,TTGCACAAATTCCAACTCCAAC,-1.8

# Biological target: MEI1
# Experiment: as above
# Conditions: shRNA
row,Sequence,sensor-assay potency score (higher = more potent)
1,TTGCGCACTAACGACACGCCGG,-1.01
2,TCTTGCTCTGACACATTCCTGA,0.143
3,AAAGGTAACAGACAGAAGCTTG,-0.962
4,TGGAACAGGACTACTAAGCTGG,0.124
5,TAGCACTTTCTCCCAGTCCATC,-1.62
6,TTGCTCTGACACATTCCTGAGC,-0.804
7,TTGTGAGCTGTGTCCACTGGGC,-0.159
8,TTCTCTGAATCTCTACTGGAGG,-0.666
9,TTTTCTGATTGCACTGACCATA,-0.486
10,ATGGTGAGTATAGACTAGCTGC,-0.611
11,TAGACTAGCTGCAGGTCTGGGA,-0.257

# Biological target: MEN1
# Experiment: as above
# Conditions: shRNA
row,Sequence,sensor-assay potency score (higher = more potent)
1,TTCTTCACCAGCTCACGGCTGG,-0.0281
2,TTCATCTGCACTTGCGACTGTG,0.123
3,TCATCTGCACTTGCGACTGTGC,-1.27
4,TAGATCTCCTCGTCTTCCCGGC,-0.0589
5,TTGTAGTCCTGGATGACAGTGG,0.138
6,TTCAGGTACAGCCAGCTCCGCT,-1.42
7,TAGTAGGTCTTGGCTGAGGCAA,-1.23
8,TATGACATCGGAGACCTTCTTC,0.751
9,TACTTCAAAGAACTCCTTGTAG,0.208
10,TTGTGGTAGAGGGTGAGTGGGT,-0.985
11,TTCTTCATCTGCACTTGCGACT,-0.844
12,TAGAGGGACAGGTCGACGGCGC,-0.785

# Biological target: MEPCE
# Experiment: as above
# Conditions: shRNA
row,Sequence,sensor-assay potency score (higher = more potent)
1,TAGTAGTTCTTGTAGATCGTTT,-0.407
2,TTCAGATGCACCCACTTGGTGA,-1.03
3,TAACTGAGGCAGCTGGAGGGGC,-0.431
4,TTCTTGTAGATCGTTTCTGTAA,-0.866
5,TTGGATTCGGTAGTAGTTCTTG,0.313
6,TAAGAGTCTTTCTCTTGCCATA,-1.25
7,TAGTATTTGCAATAATTCCCAT,-0.782
8,TAGTGTCGGATGTTTTGGCGGG,-0.437
9,TTGTGGAACAGGTACACAGGAC,-0.946
10,TGATGTGTCCGCTCCATCCAAG,-1.38
11,TTTCGAACGGTGGTGGTCCCTT,-0.585
